From ChEMBL document CHEMBL1961873, “Compounds: GSK PKIS; Assays: Nanosyn kinase panel” (2012)

Experiments:
[1] = target: T1, Inhibitor of nuclear factor kappa-B kinase subunit epsilon (Homo sapiens) (UniProt Q14164); conditions: at 1 µM;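 further: reported values are averaged percent inhibition figures against human IKKε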
T1 sequence (whole entry): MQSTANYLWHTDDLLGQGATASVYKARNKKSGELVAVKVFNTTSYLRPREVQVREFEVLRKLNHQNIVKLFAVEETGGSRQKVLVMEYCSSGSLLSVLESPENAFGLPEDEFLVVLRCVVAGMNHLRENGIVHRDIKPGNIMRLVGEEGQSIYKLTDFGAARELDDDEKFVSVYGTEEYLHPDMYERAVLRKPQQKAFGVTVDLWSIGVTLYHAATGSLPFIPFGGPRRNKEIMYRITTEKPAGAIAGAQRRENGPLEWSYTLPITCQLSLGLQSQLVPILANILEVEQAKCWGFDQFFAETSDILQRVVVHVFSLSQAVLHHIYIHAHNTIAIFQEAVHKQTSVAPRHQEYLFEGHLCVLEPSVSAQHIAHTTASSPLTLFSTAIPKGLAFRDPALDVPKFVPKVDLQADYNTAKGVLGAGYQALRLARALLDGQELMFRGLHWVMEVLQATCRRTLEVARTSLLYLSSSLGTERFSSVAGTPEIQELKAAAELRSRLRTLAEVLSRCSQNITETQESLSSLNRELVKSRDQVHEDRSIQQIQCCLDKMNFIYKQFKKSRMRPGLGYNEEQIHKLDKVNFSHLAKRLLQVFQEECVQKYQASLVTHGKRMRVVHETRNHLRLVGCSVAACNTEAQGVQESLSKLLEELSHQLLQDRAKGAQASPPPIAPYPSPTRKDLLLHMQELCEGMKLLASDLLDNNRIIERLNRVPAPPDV

[2] = target: T2, Serine/threonine-protein kinase Nek1 (Homo sapiens) (UniProt Q96PY6); conditions: at 0.1 µM
T2 sequence (whole entry): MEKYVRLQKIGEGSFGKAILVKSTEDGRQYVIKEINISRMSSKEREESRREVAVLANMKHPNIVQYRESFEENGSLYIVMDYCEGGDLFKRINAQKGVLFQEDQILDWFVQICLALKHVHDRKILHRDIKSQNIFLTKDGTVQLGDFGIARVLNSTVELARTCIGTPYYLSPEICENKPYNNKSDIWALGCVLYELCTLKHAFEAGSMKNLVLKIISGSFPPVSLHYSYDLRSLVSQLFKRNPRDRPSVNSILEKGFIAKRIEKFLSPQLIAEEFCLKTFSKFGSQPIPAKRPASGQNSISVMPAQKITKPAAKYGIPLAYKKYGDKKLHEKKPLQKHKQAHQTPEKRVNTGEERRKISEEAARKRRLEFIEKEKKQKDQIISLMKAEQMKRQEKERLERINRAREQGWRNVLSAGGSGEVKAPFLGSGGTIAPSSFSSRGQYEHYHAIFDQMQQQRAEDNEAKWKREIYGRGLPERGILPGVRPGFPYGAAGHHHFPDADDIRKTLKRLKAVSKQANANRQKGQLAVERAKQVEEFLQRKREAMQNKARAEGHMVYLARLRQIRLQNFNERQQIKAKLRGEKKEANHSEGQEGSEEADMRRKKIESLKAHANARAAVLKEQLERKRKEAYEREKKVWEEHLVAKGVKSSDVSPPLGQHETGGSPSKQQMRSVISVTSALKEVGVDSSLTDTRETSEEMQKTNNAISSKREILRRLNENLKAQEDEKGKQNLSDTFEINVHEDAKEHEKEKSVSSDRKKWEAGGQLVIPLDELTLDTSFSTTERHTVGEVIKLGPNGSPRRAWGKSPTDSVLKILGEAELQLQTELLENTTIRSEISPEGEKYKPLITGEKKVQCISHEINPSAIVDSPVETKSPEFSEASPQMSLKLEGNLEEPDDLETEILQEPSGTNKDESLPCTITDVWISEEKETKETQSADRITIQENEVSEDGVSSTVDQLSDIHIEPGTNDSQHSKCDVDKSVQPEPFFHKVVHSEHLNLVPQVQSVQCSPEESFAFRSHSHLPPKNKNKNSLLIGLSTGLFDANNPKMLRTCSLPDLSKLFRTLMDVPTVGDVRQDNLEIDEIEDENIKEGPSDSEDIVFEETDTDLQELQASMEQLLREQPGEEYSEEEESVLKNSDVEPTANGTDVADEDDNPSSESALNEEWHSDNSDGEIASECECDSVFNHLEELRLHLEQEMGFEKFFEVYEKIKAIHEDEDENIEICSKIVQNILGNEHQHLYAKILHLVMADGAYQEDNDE

[3] = target: T2, Serine/threonine-protein kinase Nek1 (Homo sapiens); conditions: at 1 µM
[4] = target: T3, Serine/threonine-protein kinase Nek2 (Homo sapiens) (UniProt P51955); conditions: at 0.1 µM
T3 sequence (whole entry): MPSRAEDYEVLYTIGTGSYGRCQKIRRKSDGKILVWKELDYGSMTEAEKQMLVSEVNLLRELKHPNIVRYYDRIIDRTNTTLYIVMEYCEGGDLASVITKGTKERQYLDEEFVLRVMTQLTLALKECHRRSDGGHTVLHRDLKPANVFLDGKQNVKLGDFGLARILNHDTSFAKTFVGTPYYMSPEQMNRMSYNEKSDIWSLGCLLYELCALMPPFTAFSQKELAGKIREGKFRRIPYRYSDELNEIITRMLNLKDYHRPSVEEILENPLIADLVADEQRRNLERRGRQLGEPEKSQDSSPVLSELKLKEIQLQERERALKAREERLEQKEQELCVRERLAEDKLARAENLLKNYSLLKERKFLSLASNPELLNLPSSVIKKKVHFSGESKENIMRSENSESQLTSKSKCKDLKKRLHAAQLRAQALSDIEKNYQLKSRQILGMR

[5] = target: T3, Serine/threonine-protein kinase Nek2 (Homo sapiens); conditions: at 1 µM
[6] = target: Serine/threonine-protein kinase Nek6 (Homo sapiens) (UniProt Q9HC98); conditions: at 0.1 µM
[7] = target: Serine/threonine-protein kinase Nek6 (Homo sapiens) (UniProt Q9HC98); conditions: at 1 µM
[8] = target: Serine/threonine-protein kinase Nek7 (Homo sapiens) (UniProt Q8TDX7); conditions: at 0.1 µM
[9] = target: Serine/threonine-protein kinase Nek7 (Homo sapiens) (UniProt Q8TDX7); conditions: at 1 µM
[10] = target: T4, Serine/threonine-protein kinase Nek9 (Homo sapiens) (UniProt Q8TD19); conditions: at 0.1 µM;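 further: reported value is the mean percent inhibition of NEK9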
T4 sequence (whole entry): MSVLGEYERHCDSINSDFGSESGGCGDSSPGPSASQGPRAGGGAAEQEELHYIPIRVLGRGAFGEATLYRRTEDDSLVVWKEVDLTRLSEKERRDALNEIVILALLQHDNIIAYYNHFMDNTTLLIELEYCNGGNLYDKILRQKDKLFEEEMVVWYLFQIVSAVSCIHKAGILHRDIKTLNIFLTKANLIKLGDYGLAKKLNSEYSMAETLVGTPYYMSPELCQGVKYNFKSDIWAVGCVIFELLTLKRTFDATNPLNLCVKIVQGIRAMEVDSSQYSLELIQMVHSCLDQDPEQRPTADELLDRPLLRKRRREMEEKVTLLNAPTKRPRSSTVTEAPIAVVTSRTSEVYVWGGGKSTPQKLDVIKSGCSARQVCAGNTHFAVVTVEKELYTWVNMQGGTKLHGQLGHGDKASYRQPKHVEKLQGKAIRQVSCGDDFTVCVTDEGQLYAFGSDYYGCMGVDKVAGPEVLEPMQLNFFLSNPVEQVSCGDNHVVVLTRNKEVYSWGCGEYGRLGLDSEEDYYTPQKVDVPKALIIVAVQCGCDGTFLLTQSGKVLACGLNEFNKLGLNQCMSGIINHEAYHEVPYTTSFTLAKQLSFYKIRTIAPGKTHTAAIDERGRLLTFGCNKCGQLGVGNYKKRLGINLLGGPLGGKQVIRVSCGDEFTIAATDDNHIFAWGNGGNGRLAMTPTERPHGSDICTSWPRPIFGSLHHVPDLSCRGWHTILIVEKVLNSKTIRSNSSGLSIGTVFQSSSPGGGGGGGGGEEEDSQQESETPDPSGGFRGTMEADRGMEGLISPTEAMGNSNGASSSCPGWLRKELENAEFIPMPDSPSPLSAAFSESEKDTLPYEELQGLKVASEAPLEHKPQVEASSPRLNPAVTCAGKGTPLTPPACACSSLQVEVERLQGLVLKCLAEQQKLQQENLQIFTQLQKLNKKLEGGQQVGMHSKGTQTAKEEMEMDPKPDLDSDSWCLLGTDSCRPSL

Chain of Serine/threonine-protein kinase Nek6 (Homo sapiens) (Q9HC98 whole entry): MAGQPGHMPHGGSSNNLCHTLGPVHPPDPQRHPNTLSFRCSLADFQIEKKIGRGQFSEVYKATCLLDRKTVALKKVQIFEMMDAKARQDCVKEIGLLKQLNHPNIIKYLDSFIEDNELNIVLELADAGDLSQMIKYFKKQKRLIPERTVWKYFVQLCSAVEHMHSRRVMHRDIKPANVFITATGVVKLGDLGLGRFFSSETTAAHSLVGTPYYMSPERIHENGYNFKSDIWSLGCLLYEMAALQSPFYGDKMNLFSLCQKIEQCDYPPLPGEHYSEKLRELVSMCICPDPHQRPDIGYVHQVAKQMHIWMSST
Chain of Serine/threonine-protein kinase Nek7 (Homo sapiens) (Q8TDX7 whole entry, looked up): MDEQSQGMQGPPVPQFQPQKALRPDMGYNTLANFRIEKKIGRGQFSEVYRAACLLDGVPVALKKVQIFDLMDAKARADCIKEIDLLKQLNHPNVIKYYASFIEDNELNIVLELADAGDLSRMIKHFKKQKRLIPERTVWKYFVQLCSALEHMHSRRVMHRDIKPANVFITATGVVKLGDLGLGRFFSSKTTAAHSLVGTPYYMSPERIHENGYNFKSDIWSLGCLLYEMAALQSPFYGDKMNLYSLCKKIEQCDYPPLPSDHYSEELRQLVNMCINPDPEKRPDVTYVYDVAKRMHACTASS

SMILES: Cc1ccc(Nc2ccnc(Nc3cccc(C(N)=O)c3)n2)cc1O
- inhibition [1]: 19.4%
- inhibition [2]: 2.35%
- inhibition [3]: 3.58%
- inhibition [4]: 4%
- inhibition [5]: 2.98%
- inhibition [6]: 4.22%
- inhibition [7]: 2.69%
- inhibition [8]: 4.63%
- inhibition [9]: 4.4%
- inhibition [10]: 6.86%
